TRHR agonist: agonists of human TRH receptor; TRHR cells, calcium flux fluo-8, FDSS agonist mode; activation, % at 2 µM; 360,000 compounds, 0.18% hits; in the data active means activation above about 30%; further: 0% is about no effect
Target sequence (P34981 whole entry, looked up): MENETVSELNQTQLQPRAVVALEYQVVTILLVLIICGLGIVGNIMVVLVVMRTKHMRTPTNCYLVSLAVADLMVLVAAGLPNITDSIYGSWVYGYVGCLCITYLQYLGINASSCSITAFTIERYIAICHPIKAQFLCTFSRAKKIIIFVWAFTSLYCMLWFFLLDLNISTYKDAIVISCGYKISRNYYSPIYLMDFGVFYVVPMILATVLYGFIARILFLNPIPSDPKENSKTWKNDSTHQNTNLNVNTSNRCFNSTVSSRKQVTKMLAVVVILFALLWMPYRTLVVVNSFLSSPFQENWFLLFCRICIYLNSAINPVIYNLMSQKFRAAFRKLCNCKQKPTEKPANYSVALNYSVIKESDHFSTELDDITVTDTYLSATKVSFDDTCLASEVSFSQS
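Steps: seed TRHR cells overnight; add fluo-8 no-wash Ca dye, RT 30 min–1.5 h; record 10 s baseline; pin-transfer compounds; monitor fluorescence 1 cycle/s for the agonist window. Calcium increases flag candidate agonists.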
GLP-1R agonist: activates the human GLP-1 receptor. P43220. Potency, µM (titrated, usually from 45.6 µM), inactives show at the highest dose activation, hits mostly activators. AID 624172. 380,000 compounds, 0.007% hits. HEK293 GLP-1R CRE-luciferase, luminescence, 4-6 h; cells express a hypersensitive GLP-1R form; further: potency means the concentration at half of the fitted maximal effect; % of control where 0% means no effect
PTHR1 agonist: PTHR1 (human) receptor agonism. Potency, µM (titrated, usually from 115 µM), without a hit: at the highest dose activation, most hits filed as activators. AID 743266. 410,000 compounds, 0.075% hits. HEK293 GP2 PTHR1 cells, GloSensor cAMP luminescence, 1 h. Q03431; further: potency means the concentration at half of the fitted maximal effect; nearly all actives have a fitted effect of over 55% in size
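HEK-293-derived GP2 cells expressing PTHR1 and a GloSensor cAMP reporter, 3,000/well, plated overnight, given luciferin plus IBMX (each 0.5 mM as added) for 1 h at 37 °C, then compound for 1 h at 37 °C. Luminescence was read after 15 min at room temperature.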
GLP1R inv ag: acts as inverse agonist at human GLP-1 receptor. P43220. HEK293 GLP-1R CRE-luciferase, luminescence, 24 h; GLP-1R form is constitutively active. Potency, µM (doses to about 38.3 µM), without a hit: at the highest dose activity change, negative = inhibition, hits mostly inhibitors. 410,000 compounds, 1.6% hits; further: potency means the concentration at half of the fitted maximal effect; on the % scale 0 is the no-effect control and ±100 the full control effect; nearly all actives have a fitted effect of over 55% in size
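Inverse agonists were sought by their lowering of basal cAMP reporter luciferase output in HEK293 cells stably carrying constitutively active human GLP-1R, after 24 h compound treatment.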
HEK293 tox: cytotoxicity counter-screen for GLP-1 receptor inverse agonists | HEK293 cAMP-luciferase reporter cells, luminescence, 24 h | Potency, µM (top dose mostly 38.3 µM), without a hit: top-dose activity change, negative = inhibition, most hits filed as inhibitors | 410,000 compounds, 0.13% hits;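 further: loss of luciferase light is scored as toxicity; potency means the concentration at half of the fitted maximal effect; on the % scale 0 is the no-effect control and ±100 the full control effect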
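Compound-treated cells are incubated 24 hr at 37 deg C under 5% CO2 after a 12 hour attachment period, then luciferase detection reagent is added and luminescence is measured following 12 min at room temperature; lowered signal indicates toxicity.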
TRHR PAM: allosterically enhances the human TRH receptor; 360,000 compounds, 0.66% hits; TRHR cells, fluo-8 calcium fluorescence, EC20 TRH enhancement; enhancement, % at 2 µM; in the data active means enhancement above about 30%; further: 0% is about no effect
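TRHR-expressing cells loaded with fluo-8 calcium dye were read kinetically (ex 480/em 530) during compound addition, then stimulated with an EC20 of TRH (10 nM final). Enhancement of the Gq-mediated intracellular calcium response was scored.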
* hit, by the source's call; [ ] = dose if it differs, or a comment. Only some compounds are listed: those with a hit (about 2.4% of all), similar ones and a draw of the others. Unless noted, the call rests on the fitted dose curve; in most records, active means well fitted curve in the direction sought with a large enough effect; inconclusive means small, poorly fitted or top-dose-only effect, or another doubt; inactive means no such curve, though single readings can be large; an effect the other way counts as inactive or inconclusive.

`O=C(CSCC(=O)N1CCCCC1)Nc1nc(-c2ccccc2)c(-c2ccccc2)s1` gave TRHR agonist 0, GLP-1R agonist -3%, PTHR1 agonist -46%, GLP1R inv ag 5.6µM*, HEK293 tox -5% and TRHR PAM -3.
COc1cc(Cl)c(C)cc1NC(=O)CCn1cnc2onc(-c3ccc(F)cc3)c2c1=O was read as TRHR agonist -1, PTHR1 agonist inactive, GLP1R inv ag -5%, HEK293 tox 1% and TRHR PAM -22.
Screening CC(C)Oc1cc(S(=O)(=O)N2CCCCC2)ccc1N returned TRHR agonist 2, GLP-1R agonist 18%, PTHR1 agonist -14%, GLP1R inv ag 1%, HEK293 tox -6% and TRHR PAM -6.
`COc1cccc(CNC(=O)[C@H](C)NC(=O)N2CC(=O)Nc3ccccc32)c1` gave GLP-1R agonist -4%, PTHR1 agonist inactive, GLP1R inv ag -4% and HEK293 tox inconclusive.
`CCN(CC)c1ccc(S(=O)(=O)Nc2cc(Cl)ccc2Cl)cc1NC(=S)NC(=O)C1CCCC1` gave TRHR agonist 0, GLP-1R agonist -16%, PTHR1 agonist inactive, GLP1R inv ag 5µM*, HEK293 tox -10% and TRHR PAM -4.
`O=C1CCSC2(C(=O)N(Cc3ccccc3)c3ccccc32)N1c1ccccc1` (stereo not given) gave TRHR agonist -1, PTHR1 agonist inactive, GLP1R inv ag 11µM*, HEK293 tox 7% and TRHR PAM -3.
`COc1ccc(S(=O)(=O)NCC2CCCN(C(=O)c3cccs3)C2)cc1` (stereo not given) gave TRHR agonist -1, GLP-1R agonist 3%, PTHR1 agonist -21%, GLP1R inv ag -1%, HEK293 tox -17% and TRHR PAM 5.
CN1CCN(c2ccc(CNC[C@H]3O[C@@H](n4cnc5c(=O)[nH]c(N)nc54)[C@H](O)[C@@H]3O)c(F)c2)CC1 was read as GLP-1R agonist -3%, PTHR1 agonist 8%, GLP1R inv ag 28% and HEK293 tox -6%.
For CCCCN(CCCNC(=O)c1ccc2c(c1)NC(=O)CN2C)c1ccccc1 the results were GLP-1R agonist -8%, PTHR1 agonist -54%, GLP1R inv ag 2.8µM* and HEK293 tox -1%.
O=C(Nc1ccc(Oc2cccnc2)cc1)c1ccc([N+](=O)[O-])cc1 was read as TRHR agonist 0, GLP-1R agonist 4%, PTHR1 agonist -12%, GLP1R inv ag -11%, HEK293 tox 15% and TRHR PAM 8.
For COc1ccc(N2CCN(C(c3cc(OC)ccc3OC)c3nnnn3Cc3ccco3)CC2)cc1 (stereo not given) the results were TRHR agonist -1, GLP-1R agonist 6%, PTHR1 agonist -5%[57.5 µM], GLP1R inv ag inconclusive, HEK293 tox -3% and TRHR PAM 39*.
Screening CCc1nn(C(CC)C(=O)NCC(C)c2ccccc2)c(=O)c2cc3occc3n12 (stereo not given) returned TRHR agonist 5, GLP-1R agonist 11%, PTHR1 agonist inactive, GLP1R inv ag inconclusive, HEK293 tox -10% and TRHR PAM -6.
COc1ccc(C2c3ccc4ccccc4c3Oc3ncn(CCCN(C)C)c(=N)c32)cc1 (stereo not given) was read as TRHR agonist 0, GLP-1R agonist 21%, PTHR1 agonist inactive, GLP1R inv ag 4.5µM*, HEK293 tox inconclusive and TRHR PAM 1.
`Cc1cc(/C=C2/SC(=S)N(c3cccc(C(F)(F)F)c3)C2=O)c(C)n1-c1cccnc1` gave GLP-1R agonist 6%, PTHR1 agonist -35%, GLP1R inv ag 5µM* and HEK293 tox -18%.
`C(=N\Nc1nc2ccccc2[nH]1)/c1ccccn1` gave TRHR agonist 0, GLP-1R agonist -12%, PTHR1 agonist -95%, GLP1R inv ag inconclusive, HEK293 tox 11µM* and TRHR PAM -1.
For O=c1[nH]c(=S)[nH]c2nc(-c3ccccc3)cnc12 the results were GLP-1R agonist 1%, PTHR1 agonist -7%, GLP1R inv ag -9% and HEK293 tox -12%.
`CCOC(=O)c1nc2sc3c(c2c(=O)n1C(C)C(=O)OCC)CCCC3` (stereo not given) gave TRHR agonist -1, GLP-1R agonist 26%, PTHR1 agonist -5%, GLP1R inv ag 1.3µM*, HEK293 tox 18% and TRHR PAM 22.
Cc1ccc([C@H]2C[C@H](n3cc(COC(=O)c4ccccc4)nn3)[C@@H](O)CN2C(=O)C2CCCCC2)cc1 was read as GLP-1R agonist 9%, PTHR1 agonist -3%, GLP1R inv ag inconclusive and HEK293 tox 0%.
For CC(C)NC(=O)Nc1ccc2c(c1)C(=O)N([C@H](C)CO)C[C@@H](C)[C@@H](CN(C)C(=O)NC1CCCCC1)O2 the results were GLP-1R agonist 0%, PTHR1 agonist -17%, GLP1R inv ag 10% and HEK293 tox 6%.
O=S(=O)(c1cc(F)ccc1F)N1CCC2(CC1)OCCO2 was read as TRHR agonist 1, GLP-1R agonist -5%, PTHR1 agonist -3%, GLP1R inv ag 7%, HEK293 tox 2% and TRHR PAM 3.
`Cc1c(Cl)cccc1Nc1nc(NCCO)c2ccccc2n1` gave TRHR agonist 0, GLP-1R agonist 10%, PTHR1 agonist -19%, GLP1R inv ag 2.5µM*, HEK293 tox inconclusive and TRHR PAM -5.
For CC(C)n1cc(/C=N/Nc2ccc(C(=O)O)cc2)c2ccccc21 the results were TRHR agonist -1, GLP-1R agonist -5%, PTHR1 agonist -6%, GLP1R inv ag -48%, HEK293 tox 3% and TRHR PAM 3.
O=C1C2CCCCN2C(=O)N1CCCCN1CCN(c2cccc(Cl)c2)CC1 (stereo not given) was read as TRHR agonist 1, GLP-1R agonist -6%, PTHR1 agonist -11%, GLP1R inv ag -37%, HEK293 tox 8% and TRHR PAM 32*.
`CCOc1ccc(OCCOCCN2CCc3ccccc3C2)cc1` gave TRHR agonist 0, GLP-1R agonist 6%, PTHR1 agonist -17%, GLP1R inv ag -14%, HEK293 tox -31% and TRHR PAM 1.
For O=C(COC(=O)c1cc(Cl)ccc1O)c1ccc2c(c1)OCO2 the results were TRHR agonist 0, GLP-1R agonist -7%, PTHR1 agonist -36%, GLP1R inv ag 5%, HEK293 tox 6% and TRHR PAM 38*.

Compound activity: PubChem BioAssay, National Center for Advancing Translational Sciences (NCATS)
